Results filed as inconclusive are left out. Activity calls are given as the source filed them. Unless noted, the call rests on the fitted dose curve; in most records, active means well fitted curve in the direction sought with a large enough effect; inconclusive means small, poorly fitted or top-dose-only effect, or another doubt; inactive means no such curve, though single readings can be large; an effect the other way counts as inactive or inconclusive.
What was measured:
[1] = target: Cytochrome P450 1A2 (Homo sapiens) (UniProt P05177); assay: p450-cyp1a2 (AID 410; calls by dose curve)
How it was run: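 Luminescent readout of luciferin formed from Luciferin-ME by human CYP1A2; data normalized against complete inhibition by 57 uM furafylline. Enzyme 20nM, substrate 100uM at Km, 100mM KPO4 buffer, 60 min reaction at room temperature.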

[2] = target: Mitogen-activated protein kinase 10 (Mus musculus) (UniProt Q61831); assay: JNK3 AlphaScreen Assay (AID 530; active means well fitted curve in either direction with a large enough effect, not every such curve was filed as active;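 further: kinase came from lysate of stimulated human HepG2 cells; signal reports phosphorylation of biotinylated GST-cJun 1-79 at Ser73 with 10 µM ATP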)
How it was run: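 Inhibitors reduce antibody binding to phosphorylated biotin-cJun, lowering AlphaScreen luminescence. Lysates from HepG2 cells pre-activated by IL-1beta plus TNF-alpha supplied JNK3; compounds were titrated.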

[3] = target: alpha-glucosidase (Oryza sativa, rice) (UniProt Q653V4); assay: Counterscreen for Glucocerebrosidase Inhibitors: qHTS Assay for Rice alpha-Glucosidase at pH 5.0 (AID 997)
How it was run: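 Rice alpha-glucosidase (4 nM final) with 400 uM 4-methylumbelliferyl-alpha-D-glucopyranoside in citrate buffer pH 5.0, 20 min at room temperature, stopped at pH 10; fluorescence 365/440 nm, compounds 0.7 nM–77 uM, AC50 from Hill fits.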

[4] = S16 Schwann cell PMP22 intronic element beta-lactamase assay (AID 624044; calls by dose curve; further: nearly all actives have a fitted effect of over 15% in size); conditions: S16 rat Schwann cells, PMP22 element beta-lactamase FRET, 24 h; ratio activity, negative = inhibition: at 38.3 µM (top of the series)
How it was run: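 Rat S16 Schwann cells with beta-Lac driven by a PMP22 intronic element, compound-treated 24 h at 37 °C. LiveBLAzer FRET B/G read: 460 nm normalized to potassium clavulanate vs DMSO; 535 nm FRET as viability; concentration-effect curves classified.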

3D7 = assay: qHTS profiling for inhibitors of Plasmodium falciparum proliferation (AID 504749); further: nearly all actives have a fitted effect of over 60% in size; further: potency means the concentration at half of the fitted maximal effect; conditions: P. falciparum in erythrocytes, SYBR Green DNA, 72 h; series mostly up to 28.7 µM
How it was run: (§1)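 Parasite proliferation within erythrocytes, 72 h exposure. Endpoint: SYBR Green I fluorescence after overnight lysis at room temperature. Controls: 0.29 uM artemisinin, DMSO.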

7G8 = assay: as above; conditions: P. falciparum in erythrocytes, SYBR Green DNA, 72 h; series mostly up to 28.7 µM
How it was run: as §1

AA1029 = assay: as above; conditions: P. falciparum in erythrocytes, SYBR Green DNA, 72 h; series mostly up to 28.7 µM
How it was run: as §1

AS120 = assay: as above; conditions: P. falciparum in erythrocytes, SYBR Green DNA, 72 h; series mostly up to 28.7 µM
How it was run: as §1

ATS189 = assay: as above; conditions: P. falciparum in erythrocytes, SYBR Green DNA, 72 h; series mostly up to 28.7 µM
How it was run: as §1

ATS95 = assay: as above; conditions: P. falciparum in erythrocytes, SYBR Green DNA, 72 h; series mostly up to 28.7 µM
How it was run: as §1

C2A = assay: as above; conditions: P. falciparum in erythrocytes, SYBR Green DNA, 72 h; series mostly up to 28.7 µM
How it was run: as §1

CP185 = assay: as above; conditions: P. falciparum in erythrocytes, SYBR Green DNA, 72 h; series mostly up to 28.7 µM
How it was run: as §1

CP191 = assay: as above; conditions: P. falciparum in erythrocytes, SYBR Green DNA, 72 h; series mostly up to 28.7 µM
How it was run: as §1

CP192 = assay: as above; conditions: P. falciparum in erythrocytes, SYBR Green DNA, 72 h; series mostly up to 28.7 µM
How it was run: as §1

CP194 = assay: as above; conditions: P. falciparum in erythrocytes, SYBR Green DNA, 72 h; series mostly up to 28.7 µM
How it was run: as §1

CP201 = assay: as above; conditions: P. falciparum in erythrocytes, SYBR Green DNA, 72 h; series mostly up to 28.7 µM
How it was run: as §1

CP203 = assay: as above; conditions: P. falciparum in erythrocytes, SYBR Green DNA, 72 h; series mostly up to 28.7 µM
How it was run: as §1

CP211 = assay: as above; conditions: P. falciparum in erythrocytes, SYBR Green DNA, 72 h; series mostly up to 28.7 µM
How it was run: as §1

CP215 = assay: as above; conditions: P. falciparum in erythrocytes, SYBR Green DNA, 72 h; series mostly up to 28.7 µM
How it was run: as §1

CP217 = assay: as above; conditions: P. falciparum in erythrocytes, SYBR Green DNA, 72 h; series mostly up to 28.7 µM
How it was run: as §1

CP237 = assay: as above; conditions: P. falciparum in erythrocytes, SYBR Green DNA, 72 h; series mostly up to 28.7 µM
How it was run: as §1

CP238 = assay: as above; conditions: P. falciparum in erythrocytes, SYBR Green DNA, 72 h; series mostly up to 28.7 µM
How it was run: as §1

CP247 = assay: as above; conditions: P. falciparum in erythrocytes, SYBR Green DNA, 72 h; series mostly up to 28.7 µM
How it was run: as §1

CP250 = assay: as above; conditions: P. falciparum in erythrocytes, SYBR Green DNA, 72 h; series mostly up to 28.7 µM
How it was run: as §1

CP252 = assay: as above; conditions: P. falciparum in erythrocytes, SYBR Green DNA, 72 h; series mostly up to 28.7 µM
How it was run: as §1

CP256 = assay: as above; conditions: P. falciparum in erythrocytes, SYBR Green DNA, 72 h; series mostly up to 28.7 µM
How it was run: as §1

CP260 = assay: as above; conditions: P. falciparum in erythrocytes, SYBR Green DNA, 72 h; series mostly up to 28.7 µM
How it was run: as §1

CP262 = assay: as above; conditions: P. falciparum in erythrocytes, SYBR Green DNA, 72 h; series mostly up to 28.7 µM
How it was run: as §1

CP265 = assay: as above; conditions: P. falciparum in erythrocytes, SYBR Green DNA, 72 h; series mostly up to 28.7 µM
How it was run: as §1

CP266 = assay: as above; conditions: P. falciparum in erythrocytes, SYBR Green DNA, 72 h; series mostly up to 28.7 µM
How it was run: as §1

CP268 = assay: as above; conditions: P. falciparum in erythrocytes, SYBR Green DNA, 72 h; series mostly up to 28.7 µM
How it was run: as §1

CP269 = assay: as above; conditions: P. falciparum in erythrocytes, SYBR Green DNA, 72 h; series mostly up to 28.7 µM
How it was run: as §1

CP286 = assay: as above; conditions: P. falciparum in erythrocytes, SYBR Green DNA, 72 h; series mostly up to 28.7 µM
How it was run: as §1

CP291 = assay: as above; conditions: P. falciparum in erythrocytes, SYBR Green DNA, 72 h; series mostly up to 28.7 µM
How it was run: as §1

CP297 = assay: as above; conditions: P. falciparum in erythrocytes, SYBR Green DNA, 72 h; series mostly up to 28.7 µM
How it was run: as §1

CP305 = assay: as above; conditions: P. falciparum in erythrocytes, SYBR Green DNA, 72 h; series mostly up to 28.7 µM
How it was run: as §1

CP325 = assay: as above; conditions: P. falciparum in erythrocytes, SYBR Green DNA, 72 h; series mostly up to 28.7 µM
How it was run: as §1

CP329 = assay: as above; conditions: P. falciparum in erythrocytes, SYBR Green DNA, 72 h; series mostly up to 28.7 µM
How it was run: as §1

CP335 = assay: as above; conditions: P. falciparum in erythrocytes, SYBR Green DNA, 72 h; series mostly up to 28.7 µM
How it was run: as §1

DFO2036 = assay: as above; conditions: P. falciparum in erythrocytes, SYBR Green DNA, 72 h; series mostly up to 28.7 µM
How it was run: as §1

DIV14 = assay: as above; conditions: P. falciparum in erythrocytes, SYBR Green DNA, 72 h; series mostly up to 28.7 µM
How it was run: as §1

DIV17 = assay: as above; conditions: P. falciparum in erythrocytes, SYBR Green DNA, 72 h; series mostly up to 28.7 µM
How it was run: as §1

DIV30 = assay: as above; conditions: P. falciparum in erythrocytes, SYBR Green DNA, 72 h; series mostly up to 28.7 µM
How it was run: as §1

Dd2 = assay: as above; conditions: P. falciparum in erythrocytes, SYBR Green DNA, 72 h; series mostly up to 28.7 µM
How it was run: as §1

ECU = assay: as above; conditions: P. falciparum in erythrocytes, SYBR Green DNA, 72 h; series mostly up to 28.7 µM
How it was run: as §1

HB3 = assay: as above; conditions: P. falciparum in erythrocytes, SYBR Green DNA, 72 h; series mostly up to 28.7 µM
How it was run: as §1

ICS = assay: as above; conditions: P. falciparum in erythrocytes, SYBR Green DNA, 72 h; series mostly up to 28.7 µM
How it was run: as §1

N140 = assay: as above; conditions: P. falciparum in erythrocytes, SYBR Green DNA, 72 h; series mostly up to 28.7 µM
How it was run: as §1

P93_24 = assay: as above; conditions: P. falciparum in erythrocytes, SYBR Green DNA, 72 h; series mostly up to 28.7 µM
How it was run: as §1

P94_40 = assay: as above; conditions: P. falciparum in erythrocytes, SYBR Green DNA, 72 h; series mostly up to 28.7 µM
How it was run: as §1

PAD = assay: as above; conditions: P. falciparum in erythrocytes, SYBR Green DNA, 72 h; series mostly up to 28.7 µM
How it was run: as §1

PC15 = assay: as above; conditions: P. falciparum in erythrocytes, SYBR Green DNA, 72 h; series mostly up to 28.7 µM
How it was run: as §1

PC26 = assay: as above; conditions: P. falciparum in erythrocytes, SYBR Green DNA, 72 h; series mostly up to 28.7 µM
How it was run: as §1

SC27B = assay: as above; conditions: P. falciparum in erythrocytes, SYBR Green DNA, 72 h; series mostly up to 28.7 µM
How it was run: as §1

TAB109 = assay: as above; conditions: P. falciparum in erythrocytes, SYBR Green DNA, 72 h; series mostly up to 28.7 µM
How it was run: as §1

TAB113 = assay: as above; conditions: P. falciparum in erythrocytes, SYBR Green DNA, 72 h; series mostly up to 28.7 µM
How it was run: as §1

TAB165 = assay: as above; conditions: P. falciparum in erythrocytes, SYBR Green DNA, 72 h; series mostly up to 28.7 µM
How it was run: as §1

W2 = assay: as above; conditions: P. falciparum in erythrocytes, SYBR Green DNA, 72 h; series mostly up to 28.7 µM
How it was run: as §1

Measured: Potency

Sequence of Cytochrome P450 1A2 (Homo sapiens) (P05177 whole entry, looked up): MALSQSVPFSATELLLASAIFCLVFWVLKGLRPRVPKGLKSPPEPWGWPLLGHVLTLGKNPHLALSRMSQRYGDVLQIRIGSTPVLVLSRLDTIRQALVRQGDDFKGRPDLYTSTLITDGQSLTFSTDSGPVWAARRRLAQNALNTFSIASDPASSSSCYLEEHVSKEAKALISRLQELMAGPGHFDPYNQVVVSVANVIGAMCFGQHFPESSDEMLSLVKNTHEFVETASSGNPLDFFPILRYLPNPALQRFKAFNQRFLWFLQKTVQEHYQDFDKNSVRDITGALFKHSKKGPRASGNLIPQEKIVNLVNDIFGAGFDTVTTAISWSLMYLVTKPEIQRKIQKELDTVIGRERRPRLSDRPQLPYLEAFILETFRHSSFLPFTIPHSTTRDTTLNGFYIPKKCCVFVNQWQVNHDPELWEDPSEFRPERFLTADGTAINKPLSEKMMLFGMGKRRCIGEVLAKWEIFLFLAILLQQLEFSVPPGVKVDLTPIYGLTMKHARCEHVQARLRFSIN

C/C=C\C[C@H](C)[C@H](O)[C@H]1C(=O)N[C@@H](CC)C(=O)N(C)CC(=O)N(C)[C@@H](CC(C)C)C(=O)N[C@@H](C(C)C)C(=O)N(C)[C@@H](CC(C)C)C(=O)N[C@@H](C)C(=O)N[C@@H](C)C(=O)N(C)[C@@H](CC(C)C)C(=O)N(C)[C@@H](CC(C)C)C(=O)N(C)[C@@H](C(C)C)C(=O)N1C
inactive: [1] | [2] | [3] | [4] | ATS189
active: 3D7 3.98 µM | 7G8 8.91 µM | AA1029 2.82 µM | AS120 3.98 µM | ATS95 3.55 µM | C2A 3.55 µM | CP185 3.55 µM | CP191 3.16 µM | CP192 6.75 µM | CP194 8.49 µM | CP201 6.75 µM | CP203 13.5 µM | CP211 6.75 µM | CP215 7.57 µM | CP217 3.16 µM | CP237 4.47 µM | CP238 3.55 µM | CP247 3.55 µM | CP250 3.55 µM | CP252 3.55 µM | CP256 3.16 µM | CP260 2.82 µM | CP262 3.79 µM | CP265 3.55 µM | CP266 10.7 µM | CP268 15.1 µM | CP269 6.01 µM | CP286 7.08 µM | CP291 10.7 µM | CP297 4.78 µM | CP305 6.01 µM | CP325 7.57 µM | CP329 6.01 µM | CP335 4.26 µM | DFO2036 2.51 µM | DIV14 6.75 µM | DIV17 8.49 µM | DIV30 13.5 µM | Dd2 5.01 µM | ECU 2.24 µM | HB3 7.08 µM | ICS 3.98 µM | N140 2.82 µM | P93_24 5.01 µM | P94_40 5.01 µM | PAD 3.55 µM | PC15 11.2 µM | PC26 6.75 µM | SC27B 2.82 µM | TAB109 3.55 µM | TAB113 3.55 µM | TAB165 4.47 µM | W2 1.9 µM

Source: PubChem BioAssay (NCATS)
